Screening data as filed in PubChem BioAssay.
Shown are actives, neighbours in structure and some others; about 19% of the full set was active somewhere.
DT40 TDP1 no CPT: qHTS for Inhibitors of human tyrosyl-DNA phosphodiesterase 1 (TDP1): qHTS in cells in absence of CPT. Potency, µM (doses to about 46.2 µM), inactives show top-dose activity change, negative = growth inhibition, actives largely listed as inhibitors. DT40 Tdp1-/- hTDP1 cells, no CPT, ATP luminescence, 48 h. 420,000 compounds, 15% hits; also: potency is read from the fitted curve at half-maximal effect; nearly all actives have a fitted effect of over 55% in size
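Cells were dispensed at 400 per well, compounds added by pin tool, plates incubated ≥48 hr at 37 °C, then CellTiter-Glo added for 30 min at room temperature before luminescence reading. Line: DT40 Tdp1-/- complemented with hTDP1; camptothecin omitted.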
TDP1 cell CPT: growth inhibition of DT40 Tdp1-/-;hTDP1 cells with camptothecin (screen for TDP1 inhibitors) | 420,000 compounds, 12% hits | chicken DT40 Tdp1-/-;hTDP1 cells + 20 nM CPT, ATP luminescence, 48 h | AID 686979 | Potency, µM (top dose mostly 46.2 µM), for the others: at the top dose activity change, negative = growth inhibition, actives largely listed as inhibitors; also: potency is read from the fitted curve at half-maximal effect; nearly all actives have a fitted effect of over 55% in size
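Cell growth measured by CellTiter-Glo luminescence after a minimum 48 h, 37 C compound exposure with 20 nM CPT in Tdp1-knockout DT40 cells stably expressing hTDP1, seeded 400/well; qHTS titration format.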
IL1B secr inh: blocks inflammasome-driven IL-1 beta release | AID 743279 | THP-1 LPS/ATP IL-1B secretion, AlphaLISA, 16 h; hits give low values | 360,000 compounds, 4.7% hits | activity change, % at 57.5 µM; in the data active = activity change below about -50%; inconclusive = mostly about -30% to -49%
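Secreted IL-1B measured by AlphaLISA bead assay after 16 h compound exposure of THP-1 cells; compounds (final up to 57.5 uM) added 1 h before LPS (250 ng/mL) and ATP (1.25 mM) stimulation; lower signal means less secretion.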
HT1080 IDH1KD tx: toxicity to HT-1080 IDH1 knockdown cells (counter line); AID 686971; 360,000 compounds, 2% hits; Potency, µM (titrated, usually from 46.1 µM), without a hit: at the top dose activity, negative = toxicity, usual class: cytotoxic; HT-1080 IDH1 knockdown viability, ATP luminescence, 48 h;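 also: potency is read from the fitted curve at half-maximal effect; 0% = DMSO wells and -100% = cell-free medium wells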
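HT-1080-IDH1KD cells (IDH1 knocked down), 750/well in RPMI with 5% FBS, treated with compound 48 h at 37 degrees C. Viability by CellTiter-Glo luminescence, normalised to DMSO and no-cell wells; concentration-response curves classed.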
HT1080NT lethal: kills 2HG-producing HT-1080-NT fibrosarcoma cells; HT-1080-NT fibrosarcoma viability, CellTiter-Glo ATP luminescence, 48 h; Potency, µM (highest dose often 46.1 µM), for the others: top-dose activity, negative = less viability, usual class: cytotoxic; 360,000 compounds, 1.6% hits;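 also: NT is the 2HG producing partner of a matched IDH1 knockdown line; potency is read from the fitted curve at half-maximal effect; 0% = DMSO-treated cells and -100% = media-only wells without cells; nearly all actives have a fitted effect of over 55% in size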
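Fibrosarcoma NT cells, 750 per well in 5% FBS RPMI, were exposed to compound for 48 hours. Viability: CellTiter-Glo luminescence.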
* hit, by the source's call; ? = inconclusive; / = no result shown; [ ] = dose if it differs, or a comment. Unless noted, calls follow the shape of the dose curve; as a rule, active = well fitted curve in the direction sought with a large enough effect; inconclusive = small, poorly fitted or top-dose-only effect, or another doubt; inactive = no such curve, though single readings can be large; an effect the other way counts as inactive or inconclusive. Unless noted, % is scaled to controls: 0 for no effect and ±100 for the full control effect.

SMILES	DT40 TDP1 no CPT	TDP1 cell CPT	IL1B secr inh	HT1080 IDH1KD tx	HT1080NT lethal
COCCN(C(=O)c1ccc(N2CCCC2=O)cc1)c1c(N)n(Cc2ccccc2)c(=O)[nH]c1=O	29%	-5%	-19	-8%	-5%
CCOc1ccc(N2CC(C(=O)NC3CCCC3)CC2=O)cc1 (centres undefined)	-1%	-18%	14	19%	27%
COc1ccc(C2C(C(=O)c3cccs3)=C(O)C(=O)N2Cc2cccnc2)cc1OC (centres undefined)	-3%	3%	27	16%	16%
Cc1ccc(NC(=O)C(C)Sc2nc(-c3ccccc3)c(C#N)c(=O)[nH]2)c(C)c1 (centres undefined)	2%	-2%	/	/	/
O=C1/C(=C/c2ccco2)SC(=S)N1C1CCS(=O)(=O)C1 (centres undefined)	16µM*	15µM*	-9	-22%	-26%
COc1ccc(CN(C)CC(O)COC(c2ccc(OC)cc2)c2ccc(OC)cc2)cc1 (centres undefined)	23µM*	?	?	?	21µM*
CCc1cc2cc(C(=O)N3CCN(c4ccccc4)CC3)sc2s1	?	-14%	12	10%	10%
CN(CC(=O)NCC(c1ccco1)N1CCCCC1)S(=O)(=O)c1ccc(Cl)cc1 (centres undefined)	?	?	-7	-14%	-1%
CCN1CCN(C(=O)c2ccccc2N(Cc2ccccc2)S(=O)(=O)c2ccc(C)cc2)CC1	16µM*	?	-68*	-11%	-17%
Cc1ccc(N(CN2C(=O)C3C4CCC(C4)C3C2=O)C(=O)c2ccco2)cc1 (centres undefined)	-20%	-10%	-3	1%	12%
CC(=O)c1ccc(Nc2nc(N3CCOCC3)nc(N3CCOCC3)n2)cc1	-20%	?	-54*	11%	14%
COc1ccc(Cl)cc1NC(=O)CN1C(=O)NC(Cc2c[nH]c3ccccc23)C1=O (centres undefined)	?	?	-57*	-5%	-4%
COc1ccc(CCNC(=O)C(=O)NCc2ccccc2)cc1OC	5.2µM*	5.2µM*	32	21µM*	16µM*
CC1(C)CC(C#N)(N2CCOCC2)CCO1 (centres undefined)	?	2.9µM*	15	0%	0%
Cc1onc(-c2ccccc2)c1C(=O)NC(=S)NNC(=O)c1ccccc1O	3.3µM*	3.7µM*	100	5.2µM*	8.2µM*
CN(C1CCCCC1)S(=O)(=O)c1ccc(C(=O)Nc2sc3c(c2C(N)=O)CC(C)(C)NC3(C)C)cc1	?	?	26	-8%	?
NC(=O)N/N=C/c1ccccc1OC(=O)c1cc2ccccc2oc1=O	-23%	15%	-14	0%	-3%
CC(C)CCn1c(CN2CCN(C(=O)c3ccco3)CC2)nc2c1c(=O)n(C)c(=O)n2C	?	1%	4	-1%	-12%
Cc1ccccc1OCCCCn1cnc2ccccc21	13µM*	12µM*	-19	?	-8%
COc1ccc(C)cc1Nc1n[n+](-c2ccccc2)c(-c2cc(OC)c(OC)cc2Br)s1	16µM*	23µM*	-11	-24%	-29%
OCC[C@@H]1C[C@H](O)[C@@H](O)[C@]2(CCCc3ccccc3O2)O1	-1%	-9%	25	-7%	3%
Cc1cccc(NCc2cc(Cl)ccc2O)n1	-14%	-26%	-79*	0%[9.24 µM]	?
Cc1cc(OCC(=O)Nc2nccs2)c2c(C)cc(=O)oc2c1	?	3%	-4	11%	23%
COc1ccc(-n2c(-c3cccc(F)c3)nc3c(cnn3-c3ccc(C)cc3)c2=O)cc1	26µM*	18µM*	/	/	/
CCCN(CCC)CC(O)Cn1c2ccccc2c2ccccc21 (centres undefined)	?	?	-75*	6%	-3%
CCCOC(=O)c1cccc(NC(=O)c2c(-c3ccccc3Cl)noc2C)c1	7.3µM*	7.3µM*	/	/	/
Cc1ccccc1-n1c2nc(=O)[nH]c(=O)c-2cc2c(Cl)cccc21	0.52µM*	0.82µM*	/	/	/
O=C(Oc1oc(-c2ccco2)nc1C=Nc1ccccc1)c1ccco1	4.6µM*	3.7µM*	?	-19%	-1%
